In PubChem BioAssay (NCI) one finds growth data, which are given here for 26 compounds.

Common to all, as to assay: NCI-60 one-dose screen, 48 h (100 = growth as untreated, 0 = no growth, -100 = all killed)
What all share (details): 10 µM unless noted

For test [1], the system named is DU-145 prostate.
The subject of test [2] is K-562 leukemia.
The subject of test [3] is MALME-3M melanoma.
Test [4] has as its system MDA-MB-231 breast.
Test [5] relates to RXF 393 renal.
For test [6], the system named is SF-268 CNS.
The test system of test [7] is SF-295 CNS.
For test [8], the system named is SF-539 CNS.
For test [9], the system named is M14 melanoma.
In test [10] the test system is UACC-257 melanoma.

The panel holds about 83,000 compounds, 20% with a hit somewhere; the sample as a whole holds those more often.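 Single-dose data. Exposure time 48 hours. Values below 10 considered active.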 A number with no mark means an inactive call. Calls of active or inactive are those of the source.

Turning to `OCc1ccc2c(c1)OCO2`, the growth in test [1] was 105%; in test [2], 101%; in test [3], 97.5%; in test [4] it was 102%; in test [5], 103%; in test [6] it was 100%. Moreover, the growth in test [7] was 93.8%; in [8], 96.1%; in [9], 103%.
Turning to `CC[C@]12C=CCN3CC[C@]4(C(=C(C(=O)OC)C1)Nc1cc(OC)c(OC(C)=O)cc14)[C@@H]32`, the growth in test [1] is 24.3%; in test [2] it was 4.08% (active); in test [3], 112%; in test [4], 19.7%; in test [5], 37.1%; in [6], 19.5%. For the same compound, the results for the growth in test [7], in test [8] and in test [9] were 20.4%, 11.2% and 13.9%, respectively.
`CC(CO)NC1CCCCC1` (centres undefined): the growth in test [1] is 105%; in [2], 104%; in test [3], 103%; in [4], 91.2%; in [5] it was 114%; in [6], 108%. Further, the growth in test [7] was 113%; in test [8], 91.8%; in test [10], 104%; in test [9], 102%.
In the case of `C[C@]12CCc3sc(NCCc4ccccc4)nc3C1=CC[C@@H]1[C@@H]2CC[C@]2(C)C(=O)CC[C@@H]12`, the growth in test [1] was 33.9%; in test [2] it was 5.14% (active); in test [3], 73.3%; in test [4], 83.1%; in test [5], 20%; in test [6] it was 83.9%. Besides, the growth was 68.4% in [7], 64.8% in test [8], 87.4% in [10] and 85.4% in [9].
Turning to `COc1cc(NCCCN=C(N)N)c2ncccc2c1`, the growth in test [1] was 103%; in test [2], 93.7%; in test [3], 21.1%; in [4], 64.8%; in test [5], 102%; in test [6], 25.2%. Moreover, the results for the growth in test [7], in test [10] and in [9] were 88.6%, 90.3% and 100%, respectively.
For the compound `COc1cc2c(cc1OCCCn1c(-c3ccccn3)nc3ccccc31)N=C[C@@H]1CCCN1C2=O`, the growth in test [1] is 26%; in test [2], 17.4%; in test [3], -9.03% (active); in test [4], 6.19% (active); in [5], -11.8% (active); in test [6], 10.4%. The growth in [7] was -3.07% (active); in test [8], 14.3%; in [9], 10.5%.
As to `CCCCCCCOC(C(=O)OCCN(CC)CC)(c1ccccc1)c1ccccc1`, the growth is 86.9% in [1]; 56.6% in [2]; 100% in test [3]; 82.5% in test [4]; 92.4% in test [5]; 87.9% in test [6]. Besides, the growth was 123% in [7], 96.9% in test [8] and 90.5% in test [9].
Consider `CCN(CC)CCOC(=O)C(OC(C)C)(c1ccccc1)c1ccccc1`, for which the growth in [1] was 98.8%; in [2] it was 97.3%; in [3] it was 101%; in [4] it was 99.3%; in test [5], 98.5%; in test [6] it was 93%. In addition, the results for the growth in [7], in test [8] and in test [9] were 109%, 111% and 110%, respectively.
As for `COc1ccc(O)c(CNC(=O)CN2CCCC2=O)c1`, the growth in test [1] is 108%; in [2] it was 99.4%; in test [3], 96.6%; in test [4], 96.5%; in test [5], 109%; in test [6], 96.8%. The growth was 103% in [7], 104% in [10] and 98% in test [9].
With `CC(C)CCC(=O)O[C@H]1CC[C@H]2[C@@H]3CCC4=CC(=O)CC[C@]4(C)[C@H]3CC[C@]12C`, the growth is 96.5% in test [1]; 98.2% in test [2]; 84.2% in test [3]; 98.2% in [4]; 107% in [5]; 93.1% in test [6]. Also, the growth is 102% in test [7], 96% in [8] and 98.9% in test [9].
On to `Nc1nnnc2nc[nH]c12`, for which the growth in test [1] was 3.72% (active); in test [2], 4.73% (active); in test [3], 34.8%; in test [4], 14.5%; in [5] it was 11.6%; in [6], 28.6%. Further, the values for the growth in [7], in test [8] and in test [9] were 0.603% (active), 14.3% and -35.4% (active), respectively.
Consider `Nc1cc2nc3ccccc3nc2cc1N`, for which the growth was 91.5% in test [1]; 59.8% in test [2]; 122% in [3]; 86.9% in [4]; 81.5% in test [5]; 92.4% in test [6]. Moreover, the values for the growth in [7], in [8] and in test [9] were 89.8%, 95.4% and 109%, respectively.
On to `COC1OC(CO)C(O)C(O)[CH]1[Hg][O]C(C)=O` (centres undefined), for which the growth in test [1] was 96.3%; in test [2], 27.3%; in [3], 76.4%; in [4], 81.9%; in [5], 110%; in [6], 97.6%. The results for the growth in test [7], in test [8] and in [9] were 102%, 106% and 93.7%, respectively.
`CN1C(=O)C(=Cc2cn(CCCCCCn3c4ccccc4c(=O)c4ccccc43)c3ccccc23)C(=O)N(C)C1=O`: the growth is 105% in test [1]; 88.3% in test [2]; 103% in test [3]; 103% in [4]; 115% in [5]; 94.6% in test [6]. Moreover, the growth is 95% in test [7], 86% in test [8], 104% in test [10] and 94% in test [9].
`COc1cc2c(cc1OCCCCn1c(-c3cccs3)nc3ccccc31)N=C[C@@H]1CCCN1C2=O`: the growth is 10.7% in [1]; -26.7% (active) in [2]; -77% (active) in test [3]; -18.6% (active) in test [4]; -60.4% (active) in [5]; -7.58% (active) in [6]. In addition, the results for the growth in [7], in test [8] and in test [9] were -8% (active), -25.3% (active) and -46.2% (active), respectively.
In the case of `O=[As](O)(O)c1ccccc1[As](=O)(O)O`, the growth in [1] is 109%; in test [2], 107%; in test [3], 115%; in test [4], 103%; in test [5], 120%; in [6], 99.3%. Besides, the growth was 96.3% in [8], 101% in test [10] and 116% in test [9].
In the case of `COC(C(=O)[C@@H](O)[C@@H](C)O)[C@@H]1Cc2cc3cc(O[C@H]4C[C@@H](O[C@H]5C[C@@H](O)[C@H](O)C(C)O5)[C@H](O)C(C)O4)c(C)c(O)c3c(O)c2C(=O)[C@H]1O[C@H]1C[C@@H](O[C@H]2C[C@@H](O[C@H]3C[C@@H](O)[C@@H](O)C(C)O3)[C@@H](O)C(C)O2)[C@H](O)C(C)O1` (some centres undefined), the growth in test [1] was 17.5%; in test [2], 9.59% (active); in test [3], -38.7% (active); in test [4] it was 3.75% (active); in [5] it was -60.5% (active); in test [6], 24.4%. Further, the growth was 12.9% in test [7], 1.03% (active) in test [8], -38.6% (active) in test [10] and 8.68% (active) in test [9].
As to `C[N+]12CN3CN(CN(C3)C1)C2`, the growth in test [1] was 119%; in test [2], 198%; in [3], 111%; in test [4], 133%; in [5], 111%; in test [6], 106%. Also, the growth in [7] was 117%; in test [8] it was 102%; in test [9], 103%.
For `CCOC(=O)[C@@H](C)C[C@H](Cc1ccccc1)NC(=O)c1csc([C@@H](C[C@H](C(C)C)N(C)C(=O)CNC(=O)[C@H]2CCCCN2C)OC(C)=O)n1`, the growth is 9.26% (active) in [1]; 6.73% (active) in [2]; 76.1% in test [3]; 14.5% in test [4]; -13.8% (active) in [5]; 46.6% in test [6]. Also, the growth was 5.3% (active) in test [7], -8.42% (active) in [8], 58.7% in [10] and -20.9% (active) in [9].
Consider `CC1=C(CCCNS(C)(=O)=O)C2=C(C)C3(CC3)[C@@](C)(O)C(=O)C2=C1`, for which the growth in test [1] is 4.13% (active); in test [2], 106%; in test [3], -63.1% (active); in test [4], -3.41% (active); in test [5], -75.6% (active); in test [6], 8.41% (active). Besides, the growth in [7] is 2.69% (active); in [8], -38.6% (active); in test [9], -51.3% (active).
Turning to `CC1CCCC(C[N+](C)(C)C)C1=O` (centres undefined), the growth in [1] was 115%; in test [2], 88.3%; in test [3], 76.5%; in [4], 104%; in test [5] it was 112%; in test [6], 112%. For the same compound, the figures for the growth in test [8], in test [10] and in test [9] were 94.2%, 112% and 101%, respectively.
As for `COc1cc(NC(C)CCCNC2CN3CCC2CC3)c2ncccc2c1` (centres undefined), the growth in test [1] is 112%; in test [2] it was 22.8%; in [3] it was 81.3%; in test [4] it was 55.1%; in test [5] it was 66.1%; in [6] it was 89.6%. Moreover, the growth in [8] is 82.3%; in [10], 39.9%; in test [9] it was 51.2%.
Take `CC(=O)OCC1O[C@@H]([S-])C(OC(C)=O)[C@H](OC(C)=O)[C@@H]1OC(C)=O.[Au+].c1ccc(CN2[CH-]N(Cc3ccccc3)C(c3ccccc3)=C2c2ccccc2)cc1`: the growth in test [1] was 68.5%; in [2] it was 1.59% (active); in test [3] it was -30.2% (active); in test [4], -29.4% (active); in test [5], -52.3% (active); in test [6], 33.4%. Besides, the growth in test [8] was 70.7%; in test [10] it was 65.5%; in test [9], 48.5%.
`COc1ccc(/C=C\c2cc(OC)c(OC)c(OC)c2)cc1OCC(=O)Nc1nc2ccc(C(F)(F)F)cc2s1`: the growth in test [1] is 0.679% (active); in test [2], 16%; in [3], 43.8%; in [4], 12.8%; in [5], -4.84% (active); in test [6], 43%. In addition, the growth was -18.6% (active) in test [8], 50% in test [10] and 22.3% in [9].
As for `O=C(O)c1ccc([S-])cc1.[Au+].c1ccc(CN2[CH-]N(Cc3ccccc3)C(c3ccccc3)=C2c2ccccc2)cc1`, the growth in test [1] was -47.2% (active); in test [2], -16.9% (active); in test [3], -68.6% (active); in [4], -62.5% (active); in test [5], -88.9% (active); in test [6] it was -42.7% (active). The growth in [8] is -1.4% (active); in test [10], -19.1% (active); in test [9], -48.1% (active).
With `CC(=O)/C=C/c1ccc2c(c1)OCO2`, the growth in test [1] is 104%; in [2], 106%; in test [3], 92%; in test [4] it was 95.1%; in test [6] it was 106%; in test [7], 94.1%. In addition, the growth is 102% in [8], 91.7% in [10] and 100% in [9].
